Measured values: PubChem BioAssay
The source made the active and inactive calls. Unless noted, the rule behind the calls is not given here.

How the values were obtained:
[1] = test system: Wnt5a (protein binding on small-molecule microarray); experiment: small molecules binding Wnt5a protein – biophysical, small-molecule microarray, 635/667 nm fluorescence, primary screen (AID 1142); conditions: 635 nm fluorescence, higher = more signal;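 note: fluorescence read at 667 nm with signal to noise per printed feature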
[2] = ATP-based viability of Huh7 replicon cells – cell-based, CellTiter-Glo luminescence, basal, 48 h, cytotoxicity control for HCV replication inhibitor project, primary screen (AID 1143); conditions: higher = more signal, called active from +8 up or from −8 down;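 note: Huh7 hepatoma cells carrying a hepatitis C replication reporter with no stimulus; test concentration not given here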
[3] = Pseudomonas biofilm growth suppression – PAO1 strain, BacTiter-Glo luminescence, LB-PBS, primary screen (AID 1144); conditions: P. aeruginosa PAO1 biofilm, 12 h, higher = more signal
[4] = basal CRE-LacZ reporter activity in PC12 – cell-based, unstimulated, primary screen (AID 1145); conditions: no forskolin, luminescence, 4.5 h, higher = more signal, called active from +8 up or from −8 down
[5] = forskolin-driven CRE-LacZ activity in PC12 – cell-based, CRE-LacZ reporter, forskolin-stimulated, primary screen (AID 1146); conditions: luminescence, 4.5 h, higher = more signal, called active from +8 up or from −8 down;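 note: PC12 cells with 6xCRE LacZ reporter stimulated by forskolin 10 µM; beta-galactosidase reporter signal reflecting CREB driven transcription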
[6] = molecular target: Streptavidin (Streptomyces avidinii) (UniProt P22629); experiment: compounds binding control protein streptavidin – biophysical, small-molecule microarray, 635/667 nm fluorescence, artefact control for SMM compound annotation, primary screen (AID 1147); conditions: higher = more signal;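 note: signal reflects streptavidin binding to arrayed compounds as a control protein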
Chain of Streptavidin (Streptomyces avidinii) (P22629 whole entry, looked up): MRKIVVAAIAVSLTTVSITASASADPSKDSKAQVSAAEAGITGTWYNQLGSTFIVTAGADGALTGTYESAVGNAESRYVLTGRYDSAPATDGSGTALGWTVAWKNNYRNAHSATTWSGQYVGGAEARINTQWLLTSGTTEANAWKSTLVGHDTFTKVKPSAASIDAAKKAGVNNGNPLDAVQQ

[7] = probe aInhba binding on compound microarray – biochemical, small-molecule microarray, 635/667 nm fluorescence, primary screen (AID 1148); conditions: higher = more signal;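 note: score merges 667nm spot fluorescence with signal-to-noise for antibody binding to printed compounds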
[8] = molecular target: Torsin-1A (Homo sapiens) (UniProt O14656); experiment: TOR1A wild-type binding on microarray – cell lysate, small-molecule microarray, lysate, 635/667 nm, primary screen (AID 1149); conditions: COS7 hTOR1A-WT lysate, 635 nm fluorescence, higher = more signal
Chain of Torsin-1A (Homo sapiens) (O14656 whole entry, looked up): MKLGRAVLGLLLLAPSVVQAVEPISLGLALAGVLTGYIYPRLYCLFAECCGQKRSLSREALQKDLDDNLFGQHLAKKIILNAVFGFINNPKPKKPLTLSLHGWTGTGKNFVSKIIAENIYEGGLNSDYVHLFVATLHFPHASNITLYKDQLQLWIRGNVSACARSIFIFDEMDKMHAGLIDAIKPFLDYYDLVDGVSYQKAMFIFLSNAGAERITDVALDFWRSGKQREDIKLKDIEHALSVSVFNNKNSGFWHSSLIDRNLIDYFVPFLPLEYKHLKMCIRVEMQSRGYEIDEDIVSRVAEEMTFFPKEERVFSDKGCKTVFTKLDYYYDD

[9] = molecular target: Torsin-1A (Homo sapiens) (UniProt O14656); experiment: torsin A mutant lysate binding on microarrays – cell lysate, small-molecule microarray, COS7 lysate, 635/667 nm fluorescence, primary screen (AID 1150); conditions: COS7 hTOR1A mutant lysate, 635 nm fluorescence, higher = more signal;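 note: score pools 667 nm emission and signal to noise measuring lysate protein binding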
[10] = test system: Sonic hedgehog protein (Shh); experiment: Sonic hedgehog microarray binding compounds – biochemical, small-molecule microarray, 635/667 nm fluorescence, primary screen (AID 1151); conditions: 635 nm fluorescence, higher = more signal;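 note: Shh protein binding to compounds spotted on small-molecule microarray slides; score combines spot fluorescence intensity with signal-to-noise across triplicate slides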
[11] = optical density shifts of acrAB sulA E. coli – strain DRC41, OD650, 48 h, E. coli filamentation inducer project, primary screen (AID 1152); conditions: higher = more signal, called active from +8 up or from −8 down;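 note: E. coli MC1000 strain DRC41 lacking acrAB efflux pump and sulA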
[12] = probe aLefty1 binding on compound microarray – biochemical, small-molecule microarray, 635/667 nm fluorescence, primary screen (AID 1153); conditions: higher = more signal;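 note: score merges spot fluorescence with signal-to-noise ratio from the scanned slide images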
[13] = plasmodial surface anion channel blockers, osmotic lysis – cell-based, P. falciparum Indochina, OD700, 1 h, primary screen (AID 1154); conditions: P. falciparum Indochina infected RBC osmotic lysis, higher = more signal, called active from +8 up or from −8 down
[14] = plasmodial surface anion channel blockers, osmotic lysis – cell-based, P. falciparum Indochina, OD700, 2 h, primary screen (AID 1155);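 note: lysis reports solute entry through the parasite surface anion channel PSAC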; conditions: P. falciparum Indochina infected erythrocytes, higher = more signal, called active from +8 up or from −8 down
[15] = changes in parasitized red cell lysis, either direction – P. falciparum Indochina, OD700, 3 h, PSAC antagonist project, primary screen (AID 1156); conditions: P. falciparum-infected erythrocytes, osmotic lysis, higher = more signal, called active from +8 up or from −8 down
[16] = plasmodial surface anion channel blockers, osmotic lysis – cell-based, P. falciparum Indochina, OD700, 18 h, primary screen (AID 1157); conditions: P. falciparum Indochina infected erythrocytes, osmotic lysis OD700, 18 h; higher = more signal, called active from +8 up or from −8 down
[17] = S6 kinase pathway phospho-S6 level changes – cell-based, A549, cytoblot, luminescence, serum-stimulated, primary screen (AID 1158); conditions: 5 h, higher = more signal;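 note: serum-stimulated A549 lung adenocarcinoma cells; signal is phosphorylated S6 detected by cytoblot immunostaining with HRP secondary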
[18] = molecular target: NADPH oxidase 2 (Homo sapiens) (UniProt P04839); experiment: compounds shifting NOX2 Amplex Red fluorescence – cell-based, HEK293-NOX2, PMA-stimulated, NOX inhibitor project, primary screen (AID 1159); conditions: 45 min, higher = more signal, called active from +8 up or from −8 down; note: test concentration not given here
Chain of NADPH oxidase 2 (Homo sapiens) (P04839 whole entry, looked up): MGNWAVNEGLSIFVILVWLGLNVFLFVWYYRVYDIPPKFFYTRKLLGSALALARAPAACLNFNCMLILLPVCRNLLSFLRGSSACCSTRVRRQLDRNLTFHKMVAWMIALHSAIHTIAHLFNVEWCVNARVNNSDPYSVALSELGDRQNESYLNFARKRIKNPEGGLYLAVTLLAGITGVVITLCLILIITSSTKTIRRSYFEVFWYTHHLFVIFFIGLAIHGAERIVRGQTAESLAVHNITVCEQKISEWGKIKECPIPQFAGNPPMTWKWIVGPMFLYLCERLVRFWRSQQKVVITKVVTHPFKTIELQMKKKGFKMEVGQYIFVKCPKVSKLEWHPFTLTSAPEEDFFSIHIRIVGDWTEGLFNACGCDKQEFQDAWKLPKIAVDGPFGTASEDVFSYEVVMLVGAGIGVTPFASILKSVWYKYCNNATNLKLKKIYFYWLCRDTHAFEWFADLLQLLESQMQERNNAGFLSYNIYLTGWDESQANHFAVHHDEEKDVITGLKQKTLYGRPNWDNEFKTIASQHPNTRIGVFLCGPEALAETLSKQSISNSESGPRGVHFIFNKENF

[19] = molecular target: NADPH oxidase 4 (Homo sapiens) (UniProt Q9NPH5); experiment: compounds shifting NOX4 Amplex Red fluorescence – cell-based, HEK293-NOX4, tetracycline-induced, NOX inhibitor project, primary screen (AID 1160); conditions: HEK293-NOX4, Amplex Red H2O2 fluorescence, 45 min; higher = more signal, called active from +8 up or from −8 down
Chain of NADPH oxidase 4 (Homo sapiens) (Q9NPH5 whole entry, looked up): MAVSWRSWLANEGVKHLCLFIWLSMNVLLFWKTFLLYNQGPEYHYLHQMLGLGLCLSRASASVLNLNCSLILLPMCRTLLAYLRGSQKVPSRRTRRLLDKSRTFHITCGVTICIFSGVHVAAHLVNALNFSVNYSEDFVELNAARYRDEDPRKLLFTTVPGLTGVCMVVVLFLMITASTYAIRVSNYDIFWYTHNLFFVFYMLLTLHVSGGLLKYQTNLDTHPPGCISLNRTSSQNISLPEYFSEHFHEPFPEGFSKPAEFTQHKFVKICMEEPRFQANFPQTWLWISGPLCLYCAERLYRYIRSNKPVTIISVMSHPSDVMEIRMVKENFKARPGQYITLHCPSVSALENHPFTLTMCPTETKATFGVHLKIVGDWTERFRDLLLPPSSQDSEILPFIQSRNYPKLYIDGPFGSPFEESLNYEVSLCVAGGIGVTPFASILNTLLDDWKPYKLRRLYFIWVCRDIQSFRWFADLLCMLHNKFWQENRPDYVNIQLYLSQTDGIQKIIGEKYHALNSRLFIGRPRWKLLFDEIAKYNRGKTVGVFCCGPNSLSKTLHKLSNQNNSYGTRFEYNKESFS

[20] = molecular target: NADPH oxidase 5 (Homo sapiens) (UniProt Q96PH1); experiment: compounds shifting NOX5 Amplex Red fluorescence – cell-based, HEK293-NOX5, NOX inhibitor project, primary screen (AID 1161); conditions: HEK293-NOX5, ionomycin, 45 min, higher = more signal
Chain of NADPH oxidase 5 (Homo sapiens) (Q96PH1 whole entry, looked up): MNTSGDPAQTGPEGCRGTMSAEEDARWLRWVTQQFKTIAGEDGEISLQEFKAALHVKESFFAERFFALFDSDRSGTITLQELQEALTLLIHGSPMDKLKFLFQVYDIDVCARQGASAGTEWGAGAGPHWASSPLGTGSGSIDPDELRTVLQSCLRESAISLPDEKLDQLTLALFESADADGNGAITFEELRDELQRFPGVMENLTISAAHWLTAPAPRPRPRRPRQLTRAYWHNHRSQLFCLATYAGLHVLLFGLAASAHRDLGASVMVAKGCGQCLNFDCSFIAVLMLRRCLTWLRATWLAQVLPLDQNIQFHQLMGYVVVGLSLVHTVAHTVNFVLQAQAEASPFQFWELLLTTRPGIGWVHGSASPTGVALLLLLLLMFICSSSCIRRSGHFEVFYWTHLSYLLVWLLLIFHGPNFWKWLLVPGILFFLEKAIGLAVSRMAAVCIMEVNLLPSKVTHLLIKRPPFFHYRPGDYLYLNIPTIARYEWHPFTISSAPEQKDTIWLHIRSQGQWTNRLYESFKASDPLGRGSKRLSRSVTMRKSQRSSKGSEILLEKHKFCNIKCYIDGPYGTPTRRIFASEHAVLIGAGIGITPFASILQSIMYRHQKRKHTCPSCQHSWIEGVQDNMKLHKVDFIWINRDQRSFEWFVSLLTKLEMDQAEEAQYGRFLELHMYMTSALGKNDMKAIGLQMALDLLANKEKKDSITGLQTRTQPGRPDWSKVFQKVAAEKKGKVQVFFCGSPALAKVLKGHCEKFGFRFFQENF

SMILES | composite z-score [1] | z-score [2] | z-score [3] | z-score [4] | z-score [5] | composite z-score [6] | composite z-score [7] | composite z-score [8] | composite z-score [9] | composite z-score [10] | z-score [11] | composite z-score [12] | z-score [13] | z-score [14] | z-score [15] | z-score [16] | z-score [17] | z-score [18] | z-score [19] | z-score [20]
COCCOC(=O)N1C(=O)[C@@]2(c3cc(C#CC4=CCCCC4)ccc31)[C@H](c1ccc(OCCO)cc1)N1[C@H](c3ccccc3)[C@H](c3ccccc3)OC(=O)[C@H]1[C@@H]2C(=O)N1CCN(c2ncccn2)CC1 | 0.323 | -1.24 (inactive) | 1.04 (inactive) | 0.212 (inactive) | -0.674 (inactive) | 0.0363 | 0.0649 | 0.767 | 0.501 | 0.772 | 0.887 (inactive) | 0.121 | 3.35 (inactive) | 1.73 (inactive) | -0.146 (inactive) | 0.799 (inactive) | 0.829 | 0.825 (inactive) | -0.623 (inactive) | 1.03
CCOC(=O)C[C@H]1[C@H](OC(=O)c2cc3ccccc3oc2=O)[C@@H](NC(=O)Cc2ccc(OC)cc2)c2cc(OCCCO)ccc2N1C(=O)c1ccc2ccccc2n1 | 0.34 | 0.0642 (inactive) | 0.177 (inactive) | 11.5 (active) | -0.906 (inactive) | 0.14 | 0.0275 | 0.0518 | 0.161 | 0.479 | 0.96 (inactive) | -0.0046 | 9.52 (active) | 0.85 (inactive) | 0.785 (inactive) | 0.305 (inactive) | 0.336 | 1.71 (inactive) | 1.34 (inactive) | 1.53
CCCC[C@@H]1C[C@H]1[C@@H](NC(=O)c1ccccc1)c1ccc(C(F)(F)F)cc1 | -0.547 | 0.085 (inactive) | 0.401 (inactive) | -0.572 (inactive) | 0.24 (inactive) | 0.056 | -0.143 | -1.15 | -0.349 | -1.85 | -0.903 (inactive) | 0.361 | -0.512 (inactive) | 0.0991 (inactive) | 0.162 (inactive) | 0.739 (inactive) | -0.295 | -0.3 (inactive) | -0.742 (inactive) | 0.689
Cc1ccccc1C(O)C1C=CC2C(=O)N(C)C(=O)C2N1N(c1ccccc1)c1ccccc1 (stereo not given) | 0.613 | -0.0897 (inactive) | -0.588 (inactive) | -0.136 (inactive) | -0.0376 (inactive) | 0.115 | 1.15 | -0.0241 | 0.0289 | 0.188 | -0.402 (inactive) | 0.998 | 3.21 (inactive) | 1.71 (inactive) | 0.625 (inactive) | 1.25 (inactive) | -0.877 | 0.888 (inactive) | 0.0569 (inactive) | -0.125
